Hits are enriched below; roughly 17% of the tested compounds scored in any of these assays.
HT1080-NT tox: qHTS for induction of synthetic lethality in tumor cells producing 2HG: qHTS for the HT-1080-NT fibrosarcoma cell line. HT-1080-NT fibrosarcoma viability, CellTiter-Glo ATP luminescence, 48 h. Potency, µM (doses to about 46.1 µM), hits mostly cytotoxic. 1.6% of 360,000 active. AID 686970, 2013;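 further: NT is the 2HG producing partner of a matched IDH1 knockdown line; nearly all actives have a fitted effect of over 55% in size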
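750 cells/well, RPMI + 5% FBS; 2 h settle, compound pin-transfer, 48 h at 37 degrees C. CellTiter-Glo 10 min RT, luminescence. Normalized to DMSO and media-only wells.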
HepG2 viability: qHTS for Inhibitors of TGF-b: Cytotox Counterscreen | Potency, µM (series often up to 46.1 µM), actives largely listed as cytotoxic | HepG2 CAGA-GFP viability, ATP luminescence, 18 h | AID 588856, 2011 | 0.76% of 410,000 active
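CellTiter-Glo luminescence gave cytotoxicity after 18 hours at 37 degrees C. The cells were HepG2 CAGA-GFP in 1% FBS DMEM, stimulated with 500 pg/mL TGF-beta after compound addition. %Activity was normalised to no-cell wells (complete cell-killing) and DMSO (no toxicity), and curves were fitted and classified.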
HT1080 IDH1KD tx: qHTS for induction of synthetic lethality in tumor cells producing 2HG: qHTS for the HT-1080-IDH1KD cell line; AID 686971, 2013; HT-1080 IDH1 knockdown viability, ATP luminescence, 48 h; 2% of 360,000 active; Potency, µM (highest dose often 46.1 µM), usual class: cytotoxic
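HT-1080-IDH1KD cells (IDH1 knocked down), 750/well in RPMI with 5% FBS, treated with compound 48 h at 37 degrees C. Viability by CellTiter-Glo luminescence, normalised to DMSO and no-cell wells; concentration-response curves classed.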
DT40 TDP1 no CPT: qHTS for Inhibitors of human tyrosyl-DNA phosphodiesterase 1 (TDP1): qHTS in cells in absence of CPT; AID 686978, 2013; Potency, µM (titrated, usually from 46.2 µM), usual class: inhibitors; DT40 Tdp1-/- hTDP1 cells, no CPT, ATP luminescence, 48 h; 15% of 420,000 active; further: nearly all actives have a fitted effect of over 55% in size
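Chicken DT40 Tdp1-/- cells stably complemented with human TDP1 were seeded at 400 cells/well with DMSO in place of 20 nM camptothecin. After compound pinning, cells grew at least 48 hr at 37 °C; viability read by CellTiter-Glo luminescence.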
TDP1 cell CPT: qHTS for Inhibitors of human tyrosyl-DNA phosphodiesterase 1 (TDP1): qHTS in cells in presence of CPT | chicken DT40 Tdp1-/-;hTDP1 cells + 20 nM CPT, ATP luminescence, 48 h | Potency, µM (highest dose often 46.2 µM), actives largely listed as inhibitors | 12% of 420,000 active; further: nearly all actives have a fitted effect of over 55% in size
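Cell growth measured by CellTiter-Glo luminescence after a minimum 48 h, 37 C compound exposure with 20 nM CPT in Tdp1-knockout DT40 cells stably expressing hTDP1, seeded 400/well; qHTS titration format.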
TGFb inhibitor: qHTS for Inhibitors of TGF-b; HepG2 CAGA-GFP TGF-b/SMAD3 reporter, GFP fluorescence, 18 h; TGF-beta stimulated, 500 pg/mL final; Potency, µM (titrated, usually from 46.1 µM), actives largely listed as inhibitors; 1.2% of 410,000 active; further: nearly all actives have a fitted effect of over 65% in size
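Cell-based qHTS in HEPG2 carrying a CAGA-GFP Smad reporter; compounds added before 500 pg/mL final TGF-beta, 18 h incubation at 37 degrees C, GFP fluorescence quantified per cell by imaging cytometry.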
Large screens that a line does not name were inactive; ! = a repeat was not active. The call rests on the fitted dose curve; in most records, active means well fitted curve in the direction sought with a large enough effect; inconclusive means small, poorly fitted or top-dose-only effect, or another doubt; inactive means no such curve, though single readings can be large; an effect the other way counts as inactive or inconclusive.

O=C(COC(=O)CN1C(=O)C2CCCCC2C1=O)NCc1ccc(Cl)cc1Cl (configuration not stated)	none
Cc1ccc(C(=O)Nn2cnnc2)cc1Cl	none
CCCCn1nnnc1C(c1ccccc1)N1CCN(C/C=C/c2ccccc2)CC1 (configuration not stated)	HT1080-NT tox inconclusive, HT1080 IDH1KD tx inconclusive, DT40 TDP1 no CPT 16µM, TDP1 cell CPT inconclusive, TGFb inhibitor inconclusive
Cc1ccccc1OCCn1cc(C(=O)c2ccco2)c2ccccc21	DT40 TDP1 no CPT 23µM, TDP1 cell CPT inconclusive, TGFb inhibitor inconclusive (no result: HT1080-NT tox, HT1080 IDH1KD tx)
COc1ccc(C(C(=O)NC2CCCC2)N(C(=O)c2snc(C(N)=O)c2N)c2cccc(O)c2)cc1 (configuration not stated)	HT1080-NT tox inconclusive, DT40 TDP1 no CPT 13µM, TDP1 cell CPT inconclusive
COc1ccc(CC(=O)N(Cc2ccccc2)c2ccc(C)cc2)cc1S(=O)(=O)N1CCOCC1	DT40 TDP1 no CPT 16µM, TDP1 cell CPT 18µM
O=C(COCCOCC(=O)N(c1ccccn1)C1CCCCC1)N(c1ccccn1)C1CCCCC1	none
Cc1nnc(C)n1/N=C/c1ccc(-c2ccccc2)cc1	none
O=C(NCc1cccnc1)C1Cc2c(-c3ccc(Cl)cc3)ccnc2O1 (configuration not stated)	HT1080-NT tox 5.8µM, HT1080 IDH1KD tx 18µM, DT40 TDP1 no CPT 8.2µM, TDP1 cell CPT 5.8µM
O=C(Nc1cccc(F)c1)c1c(O)c2ccccc2[nH]c1=O	none
C[C@@H]1CN([C@@H](C)CO)C(=O)c2cc(/C=C/c3ccccc3)cnc2O[C@@H]1CN(C)S(=O)(=O)c1ccc(F)cc1	none
O=C1C=C(NCc2ccc(Cl)c(Cl)c2)C2(CCCCC2)O1	DT40 TDP1 no CPT 16µM, TDP1 cell CPT inconclusive
COc1ccccc1CNC(=O)C(=O)NCC(c1cccnc1)N1CCN(c2ccc(F)cc2)CC1 (configuration not stated)	DT40 TDP1 no CPT 13µM, TDP1 cell CPT 12µM, TGFb inhibitor inconclusive (no result: HT1080-NT tox, HT1080 IDH1KD tx)
CC(NC(=O)c1ccc(C23CC4CC(CC(C4)C2)C3)cc1)C(=O)O (configuration not stated)	none
O=C(Nc1cccc(Cl)c1)c1ccc(NCCCN2CCOCC2)c([N+](=O)[O-])c1	HT1080-NT tox inconclusive, HT1080 IDH1KD tx inconclusive, DT40 TDP1 no CPT 29.1µM, TDP1 cell CPT inconclusive, TGFb inhibitor inconclusive
Cc1ccc(CSc2nc3c(cc2C#N)CCC3)cc1	none
Cc1cc(C)c2sc(N(CCCN(C)C)C(=O)c3ccc(S(=O)(=O)N4CCCc5ccccc54)cc3)nc2c1	HT1080-NT tox 18µM, HT1080 IDH1KD tx inconclusive, DT40 TDP1 no CPT 9.2µM, TDP1 cell CPT 10µM, TGFb inhibitor inconclusive
Cn1c(CSCCOc2ccccc2)n[nH]c1=S	DT40 TDP1 no CPT 16µM
CCOC(=O)c1ccc(N2C(=O)c3n[nH]c(-c4cccs4)c3C2c2ccc(OCC)cc2)cc1 (configuration not stated)	DT40 TDP1 no CPT 11.6µM, TDP1 cell CPT 29.1µM, TGFb inhibitor 1.58µM (no result: HT1080-NT tox, HT1080 IDH1KD tx)
Nc1nnnn1/N=C/c1ccc(O)cc1	none
N=c1c2c(ncn1Cc1ccco1)Oc1c(ccc3ccccc13)C2c1ccccc1 (configuration not stated)	HT1080-NT tox 16µM, HT1080 IDH1KD tx inconclusive, DT40 TDP1 no CPT inconclusive, TDP1 cell CPT inconclusive
CC(C)(C)NC(=O)CC1C[C@H](C(=O)N2CCCCC2)[C@@]2(C)c3[nH]c4ccccc4c3CCN2C1=O (some centres not stated)	DT40 TDP1 no CPT inconclusive
Cc1ccc(Cn2c(CN(C)Cc3ccccc3)nc3c2c(=O)n(C)c(=O)n3C)cc1	DT40 TDP1 no CPT inconclusive, TDP1 cell CPT inconclusive
CC1=C(\C=C/C(C)=C/C=C\C(C)=C\C(=O)O)C(C)(C)CCC1	DT40 TDP1 no CPT 11.6µM!, TDP1 cell CPT 14.6µM! (no result: HT1080-NT tox, HepG2 viability, HT1080 IDH1KD tx, TGFb inhibitor)
COc1ccccc1Oc1ccc(S(=O)(=O)N2CCCCC2)cc1NC(=O)CCNC(C)=O	none
COc1ccc(C2=Nn3c(nnc3-c3ccccc3F)SC2)cc1OC1CCCC1	TGFb inhibitor 13µM (no result: HT1080-NT tox, HT1080 IDH1KD tx, DT40 TDP1 no CPT, TDP1 cell CPT)

Source: PubChem BioAssay
